Bioassay records deposited in PubChem by National Center for Advancing Translational Sciences (NCATS).
The list is not random: actives were taken first. Their share in the collection is about 3.3%.
VACV mCherry inh = qHTS for Stage-Specific Inhibitors of Vaccinia Orthopoxvirus: mCherry Reporter Primary qHTS. 0.63% of 310,000 active. Vaccinia virus mCherry reporter infection, fluorescence. Potency, µM (highest dose often 36.5 µM), usual class: inhibitors; calls by dose curve; tested in A549 cells; note: nearly all actives have a fitted effect of over 35% in size
VACV Venus inh = qHTS for Stage-Specific Inhibitors of Vaccinia Orthopoxvirus: Venus Reporter Primary qHTS; AID 720580, 2013; Potency, µM (top dose mostly 36.5 µM), hits mostly inhibitors; 0.46% of 330,000 active; Vaccinia virus Venus reporter expression, fluorescence; calls by dose curve; tested in A549 cells; note: nearly all actives have a fitted effect of over 30% in size
HCV inhibitor = qHTS Assay for Inhibitors of Hepatitis C Virus (HCV); Huh7.5.1 HCVcc-Cre infection, luciferase reporter, 44 h; AID 651820, 2012; Potency, µM (top dose mostly 41.8 µM), usual class: inhibitors; 3.4% of 340,000 active; active = well fitted inhibition curve with a large enough effect; inconclusive = small, poorly fitted or top-dose-only effect, or another doubt; inactive = no such curve, though single readings can be large or run the other way
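Infectious HCVcc-Cre (~0.5 moi) was added to cells just after compound, with cells seeded 4 h earlier at 1,000 per well. Luciferase activity after 44 h culture reported infection; substrate was incubated 15 min at room temperature before reading.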
Of the large screens only hits and unclear results are named; the others gave an inactive call.

CCOC(=O)Cn1nnnc1C(CC)N(Cc1cccs1)Cc1cc2cc(C)ccc2[nH]c1=O (stereo not drawn)	none (no result: VACV mCherry inh)
Cn1c(=O)c2cc(NC(=O)NCCc3ccccc3)ccc2n1Cc1cccc(C(F)(F)F)c1	VACV Venus inh inconclusive (no result: HCV inhibitor)
CCNC(=O)NC1c2ccccc2CSc2ccccc21 (stereo not drawn)	none
Cc1nc(N2CCN(C)CC2)c2c(C)c(C(=O)Nc3ccc(C)c(F)c3)sc2n1	HCV inhibitor 8.9µM (no result: VACV mCherry inh, VACV Venus inh)
O=S1(=O)c2c(F)cccc2O[C@@H](COCc2ccccc2)CN1CCc1ccc(F)cc1	HCV inhibitor 10µM
CCC(Sc1ncnc2sc3c(c12)CCCC3)C(=O)OCC(C)C (stereo not drawn)	none (no result: HCV inhibitor)
COc1cc(-c2nc(-c3ccccc3)c(-c3cccs3)[nH]2)cc(OC)c1O	HCV inhibitor 10µM (no result: VACV mCherry inh, VACV Venus inh)
O=C(Nc1cccc(-c2cnc3ccccc3n2)c1)C1CC(=O)N(c2ccccc2)C1 (stereo not drawn)	HCV inhibitor 13µM
CN(C)CCCN(C(=O)c1ccc(Br)s1)c1nc2ccc(F)cc2s1	none (no result: HCV inhibitor)
Cc1cc(-c2ccnc(-n3ncc(C(=O)NCc4cccnc4)c3C3CC3)n2)c(C)s1	none (no result: HCV inhibitor)
O=C(CNC(=O)c1ccccc1F)OCc1nc2ccccc2s1	none
CCOC(=O)c1ccc(-c2ccc(/C=N/NC(=O)CN(c3ccccc3Br)S(C)(=O)=O)o2)cc1	HCV inhibitor 11µM
COc1ccc2[nH]c(C)cc(=O)c2c1	none (no result: VACV mCherry inh)
O=C(NCCc1ccc(F)cc1)c1cccc(NC(=O)c2ccccc2)c1	HCV inhibitor 22.4µM (no result: VACV mCherry inh, VACV Venus inh)
COc1cc2nc(N3CCOCC3)nc(NC(C)C)c2cc1OC	none (no result: HCV inhibitor)
CCc1ccc2oc(-c3ccc(C)c(NC(=O)COc4ccc(Cl)cc4)c3)nc2c1	none (no result: HCV inhibitor)
O=C(CCl)Nc1cccc(-c2cnc3ccccc3n2)c1	VACV mCherry inh 11µM, VACV Venus inh inconclusive, HCV inhibitor inconclusive
Cc1ccc(N/C(N)=N/c2nc(C)cc(N3CCCCC3)n2)c(C)c1	VACV mCherry inh inconclusive, VACV Venus inh inconclusive, HCV inhibitor 2.82µM
COc1ccc(C(=O)Nc2ccc(S(=O)(=O)N3CCc4ccccc43)cc2)cc1	VACV mCherry inh inconclusive, HCV inhibitor 11µM
O=C(CN1CCC(c2nc3ccccc3s2)CC1)N1CCCCC1	HCV inhibitor inconclusive
COc1ccc(NC(=O)C(=O)NCC(c2ccco2)N2CCc3ccccc3C2)cc1OC (stereo not drawn)	VACV Venus inh inconclusive, HCV inhibitor inconclusive
COc1ccc(-c2cc(=O)c3cc(O)ccc3o2)cc1	HCV inhibitor 5.62µM
O=S(=O)(Cc1ccccc1)N1CCN(c2nc(-c3cccs3)nc3ccccc23)CC1	none (no result: HCV inhibitor)
Cc1cccc(CNC(=O)c2c3n(c(C)cc2=O)-c2ccccc2SC(c2sccc2C)C3)n1 (stereo not drawn)	none (no result: HCV inhibitor)
NCCCC[C@H]1CNC(=O)C(=O)N1CCCCC1CCCCC1	none
CCCCNC(=O)COC(=O)c1c2c(nc3ccccc13)/C(=C/c1cccs1)CC2	VACV Venus inh inconclusive, HCV inhibitor 2.2µM
O=[N+]([O-])c1ccc(/C=N/n2cnc3ccccc32)s1	VACV mCherry inh 5µM, VACV Venus inh 6.3µM, HCV inhibitor inconclusive
COc1cc2c(cc1OC)C(=O)C(CC1CCN(Cc3ccccc3)CC1)C2 (stereo not drawn)	HCV inhibitor 1.4µM
Cc1nc(N2CCN(c3ccccn3)CC2)c2c(C)c(C(=O)N3CCN(c4ccc(F)cc4)CC3)sc2n1	VACV Venus inh inconclusive, HCV inhibitor inconclusive
COc1ccc2[nH]c3c(C)c4ccncc4c(C)c3c2c1	VACV mCherry inh 7.1µM, VACV Venus inh 10µM, HCV inhibitor 2.2µM
Cc1cc(=O)c2c(O)cc(O)c(C)c2o1	none (no result: HCV inhibitor)
CS(=O)(=O)N(CC(=O)N/N=C/c1cccc2c1OCCO2)c1ccccc1Br	none (no result: VACV mCherry inh)
O=C(NCCN1CCN(c2ccccc2)CC1)C1(S(=O)(=O)c2ccc(Cl)cc2)CC1	VACV mCherry inh inconclusive
CC(=O)Nc1ccc(C=NNc2nnc(NN=Cc3ccc(NC(C)=O)cc3)c3ccccc23)cc1	HCV inhibitor 22µM
CCOc1ccc(N(CC(=O)Nc2cccc(Cl)c2)S(=O)(=O)c2c(C)noc2C)cc1	HCV inhibitor 13µM
N#Cc1ccccc1CSc1nnc(-c2ccc(Br)cc2)o1	none (no result: HCV inhibitor)
CCOc1ccc(N(CC(=O)Nc2ccc(C)cc2)S(=O)(=O)c2c(C)noc2C)cc1	none
CC1(C)CC(=O)c2c(O)cc(OCC(=O)Nc3ccc(S(N)(=O)=O)cc3)cc2O1	HCV inhibitor inconclusive
CCOCCN1CCN(C2c3ccccc3CSc3ccccc32)CC1 (stereo not drawn)	HCV inhibitor 22µM
CCN(C(=O)C1CCN(c2nc(-c3ccc(OC)cc3)no2)CC1)c1ccccc1	VACV Venus inh inconclusive, HCV inhibitor 10µM
CCOc1ccc(NC(=O)c2cn(C)c(=O)c3cc(OC)c(OC)cc23)cc1	none (no result: HCV inhibitor)
Cc1ccc(-c2nnc(N3CCOCC3)c3ccccc23)cc1S(N)(=O)=O	none
O=C(Nc1nc(-c2ccccc2)cs1)c1ccc(S(=O)(=O)N2CCc3ccccc32)cc1	VACV Venus inh inconclusive, HCV inhibitor 10µM
O=C(Nc1cccc(NC(=O)c2ccco2)c1)c1ccccc1	HCV inhibitor inconclusive
Oc1ccccc1-c1nc(-c2cccs2)c(-c2cccs2)[nH]1	none (no result: HCV inhibitor)
CCOc1ccccc1N1Cc2cc(C)c(C)cc2C1	HCV inhibitor inconclusive
CC(C)N1C(=O)C(=O)N(CC(=O)N2c3ccccc3NC(=O)CC2C)C1=O (stereo not drawn)	none
COc1ccc(NS(=O)(=O)c2cccc(C(=O)NNC(=O)CNC(=O)c3cccc(C)c3)c2)cc1	none (no result: VACV mCherry inh, VACV Venus inh)
Cc1ccc2nc(N(CCCN(C)C)C(=O)c3ccc(Br)s3)sc2c1	HCV inhibitor 10µM
CN(C)CCCn1c2c(c(SCC(=O)Nc3nccs3)nc1=O)CCC2	none
N#CCSc1nnc(-c2ccc3c(c2)OCO3)o1	VACV mCherry inh 11µM, VACV Venus inh inconclusive
CCOC(=O)CSC1=Nc2ccccc2C2=NC(CCC(=O)NCc3ccc(OC)cc3)C(=O)N12 (stereo not drawn)	none (no result: HCV inhibitor)
O=S1(=O)c2c(F)cccc2OC(COc2ccccc2)CN1CCc1ccc(F)cc1 (stereo not drawn)	none
O=C(O)CCSc1nnc(SCC(=O)NCC(F)(F)F)s1	none
CCOc1ccc(-c2csc(NC(=O)c3ccc(S(=O)(=O)N4CCc5ccccc5C4)cc3)n2)cc1	none (no result: VACV mCherry inh, VACV Venus inh)
Cc1ccc(/C=N/Nc2nnc(Cl)c3ccccc23)cc1	none
COC(=O)[C@@]1(C)[C@H]2C(=O)N(C)C(=O)[C@H]2[C@H]2CN=C(SCc3ccc(Cl)cc3)N21	HCV inhibitor 4.47µM
COC(=O)[C@@]1(C)[C@H]2C(=O)N(C)C(=O)[C@H]2[C@H]2CN=C(SCc3ccc(C#N)cc3)N21	HCV inhibitor 0.562µM
Cc1ccc(NC(=O)CCn2c(=O)c3cccn3c3ccccc32)cc1C	HCV inhibitor inconclusive
O=[N+]([O-])c1ccc(/C=N/Nc2ncccc2[N+](=O)[O-])s1	VACV mCherry inh inconclusive
O=C(NC1CCN(S(=O)(=O)c2ccc(F)cc2)CC1)c1cccc(F)c1	none (no result: VACV mCherry inh, VACV Venus inh)
COCCNC(=O)c1cn(C2CCN(C3CCCC3)CC2)nn1	none (no result: HCV inhibitor)
CCN1C(=O)[C@H]2[C@H]3CN=C(SCc4ccc(C#N)cc4)N3[C@@](C)(C(=O)OC)[C@H]2C1=O	none
CCCCCCCn1ccc(O)c(CC(=O)OC)c1=O	none
CCOc1ccc(OCC(O)CNC2CCN(Cc3ccccc3)CC2)cc1 (stereo not drawn)	VACV Venus inh inconclusive, HCV inhibitor inconclusive
